Reference: ChEMBL document CHEMBL3988442, “University of Dundee, Small-Polar-MMV Screening Library” (2021)
Out of some 48,000 compounds screened, about 13,000 (27%) showed an effect of 50% or more. This is one part of the list.

Each compound was assayed on Wolbachia pipientis (assay: Anti-Wolbachia Cell-Based Screen). Conditions: 5 µM.
Assay type: functional
Parameters: scale not given: in the data most compounds retested in dose-response had high values

First: COCc1ccccc1CNCc1c(C)nn(C)c1N(C)C
Second: Cc1nn(C)c(N(C)C)c1CNCc1ccccc1CN(C)C
The “Percent Effect” value of the first is lower: 5.243% for the first, 13.98% for the second.

First: CCOc1ncccc1CNCc1c(C(C)C)nn(C)c1N(C)C
Second: COc1ncccc1CNCc1c(C(C)C)nn(C)c1N(C)C
The “Percent Effect” value of the first is higher: 98.21% for the first, 7.273% for the second.

Compared with `Cc1nn(CCO)c(C)c1CNCc1cccnc1N(C)C`, `Cc1nn(C)c(N(C)C)c1CNCc1cccnc1N(C)C` is lower in “Percent Effect” value: 113.9% for the first, 64.69% for the second.

Going from `Cc1cc2nc(C(=O)NCc3cccnc3N(C)C)cc(C)n2n1` to `COc1ncccc1CNCc1c(C)nn(C)c1N(C)C`, the “Percent Effect” value rises from -11.37% to 96.94%.

First: Cc1nn(C)c(N(C)C)c1CNCc1ccccc1Cn1cncn1
Second: CCOc1ncccc1CNCc1c(C)nn(C)c1N(C)C
The “Percent Effect” value of the first is lower: 3.483% for the first, 97% for the second.

Going from `COCCOc1ncccc1CNCc1c(C)nn(C)c1N(C)C` to `Cc1nn(C)c(N(C)C)c1CNCc1cccnc1OC(C)C`, the “Percent Effect” value rises from 5.631% to 107.9%.

Going from `Cc1cnn(CCNCc2c(C)nn(CCO)c2C)c1` to `CCc1ccc(CNc2cc(-c3ccoc3C)nn2CCO)o1`, the “Percent Effect” value falls from 8.317% to -16.42%.

Going from `CC(C)c1nn(C)c(N(C)C)c1CNCc1ccccc1CN(C)C` to `COc1c(CNCc2cccnc2OC(C)C)c(C(C)C)nn1C`, the “Percent Effect” value rises from -8.36% to 2.472%.

Going from `CCOc1ccc(NC2CCN(C)C2=O)cn1` (stereo not given) to `Cc1ccc(N2CCCC(NCc3cnc(C)s3)C2)nn1` (stereo not given), the “Percent Effect” value rises from -24.45% to 95.67%.

Compared with `Cc1noc(C)c1CN(C)CC1CC(C2CCCCC2)=NO1` (stereo not given), `COCCN1CCCC(c2ncc(C(=O)N(C)C)c(C)n2)C1` (stereo not given) is higher in “Percent Effect” value: 7.193% for the first, 128.7% for the second.

Going from `Cc1cc(CNCC2(O)CCOCC2)ccc1Br` to `O=C(NCC1(CO)CC1)c1ccccc1F`, the “Percent Effect” value falls from -3.743% to -18.48%.

Compared with `CN1CCN(CCCOc2ccccc2CN2C[C@H]3CC[C@H]2C3)CC1`, `CN(C(=O)NCCCN1CCCC1)C1CCN(c2ccccc2)C1=O` (stereo not given) is higher in “Percent Effect” value: -24.99% for the first, -8.204% for the second.

First: Cc1ccc(CNC(=O)C2CCN(C(=O)c3ccco3)CC2)n1C
Second: CN(C)[C@@H]1CCN(C(=O)c2ccco2)[C@H]1Cc1cnn(C)c1.O=C(O)C(F)(F)F
The “Percent Effect” value of the first is higher: 1.7% for the first, -8.002% for the second.

First: Cn1cc(CN2C[C@@H]3CCCO[C@@H]3[C@H](N3CCCC3=O)C2)cn1.O=C(O)C(F)(F)F
Second: COCCN1C[C@@H](C)[C@@]2(COCCN(C(=O)c3cnc(C)cn3)C2)C1.O=C(O)C(F)(F)F
The “Percent Effect” value of the first is higher: -11.94% for the first, -26.1% for the second.

Going from `Cc1ccc(N2CCCC(NCc3ccsc3)C2)nn1` (stereo not given) to `Cc1ccc(N2CCCC(NCc3sccc3C)C2)nn1` (stereo not given), the “Percent Effect” value rises from -6.53% to 101%.

Going from `Cc1ccc(N2CCCC(NCc3ccc(C)s3)C2)nn1` (stereo not given) to `Cc1ccc(C#N)c(N2CCCC(c3nccn3Cc3cscn3)C2)n1` (stereo not given), the “Percent Effect” value falls from 102.5% to 8.413%.

First: CCN(CCOC)C(=O)CCc1scnc1C
Second: Cc1ncsc1CCN(C)Cc1cc2n(n1)CCN(Cc1ccco1)C2
The “Percent Effect” value of the first is higher: 1.791% for the first, 0.12% for the second.

First: Cc1nnc2n1CCN(C(=O)c1cnc3c(cnn3CC(C)C)c1)C2
Second: Cc1nc2c(c(=O)n1C)CCN(C(=O)CCc1ccccn1)CC2
The “Percent Effect” value of the first is higher: -2.285% for the first, -4.884% for the second.

First: Cc1ccc(CN(CCCN(C)C)Cc2cnc(N(C)C)nc2)o1.O=C(O)CC(O)(CC(=O)O)C(=O)O
Second: CN(C)CCCN(Cc1cnn(C)c1)Cc1ccco1.O=C(O)CC(O)(CC(=O)O)C(=O)O
The “Percent Effect” value of the first is higher: 115.6% for the first, 115.2% for the second.

Going from `CC(C)CN(Cc1ccc(O)c(C(=O)O)c1)Cc1cnn(C)c1` to `COCCN(Cc1cnn(C)c1)Cc1ccc(C)o1`, the “Percent Effect” value rises from -4.31% to 2.974%.

Going from `COc1cc(CN(Cc2ccccn2)CC(C)C)cc2c1OCO2` to `COc1cc(CN(CCCN(C)C)Cc2ccccn2)cc2c1OCO2.O=C(O)CC(O)(CC(=O)O)C(=O)O`, the “Percent Effect” value rises from -37.75% to 126.3%.

Going from `O=C(Cc1cn2ccsc2n1)N(Cc1ccco1)CC1CCCO1` (stereo not given) to `Cc1nc2sccn2c1CN(CCCN(C)C)Cc1ccco1.O=C(O)CC(O)(CC(=O)O)C(=O)O`, the “Percent Effect” value rises from 1.448% to 131.3%.

Going from `CN(C)c1ccc(CN(CCCn2ccnc2)Cc2c[nH]cn2)cc1.O=C(O)CC(O)(CC(=O)O)C(=O)O` to `CC(C)OCCCN(Cc1cnn(C)c1)Cc1ccccn1.O=C(O)CC(O)(CC(=O)O)C(=O)O`, the “Percent Effect” value rises from -12.92% to 84.46%.

Going from `COCc1cc(N(CC(F)F)C2CC2)n2ncnc2n1` to `COc1ccc(F)cc1CSCC(=O)N(C)C1CC1`, the “Percent Effect” value rises from -15.21% to -12.98%.

Going from `CC(C)(Cn1cnc(-c2ccccc2)c1-c1ccco1)N1CCOCC1` to `COCCn1cnc(-c2nc(C(=O)N3CCOCC3)c3ccccn23)c1`, the “Percent Effect” value falls from 0.7687% to -9.685%.

Compared with `Cc1ccc(CN(CCCN2CCOCC2)Cc2cnn(C)c2)o1.O=C(O)CC(O)(CC(=O)O)C(=O)O`, `CCN(CCCN1CCOCC1)C(=O)c1cnn(CC)c1` is lower in “Percent Effect” value: 97.82% for the first, -6.092% for the second.

Compared with `CN(Cc1cnn(C)c1)S(=O)(=O)N1CCCC1c1ccco1` (stereo not given), `N#Cc1cc(N2CCC(S(N)(=O)=O)CC2)c2ccccc2n1` is lower in “Percent Effect” value: -4.037% for the first, -5.494% for the second.

Compared with `O=C1NCC2(CCCN(C(=O)Nc3ccc4scnc4c3)CC2)O1` (stereo not given), `CN(CC(=O)N1CCCC1)C(=O)c1ccccc1F` is higher in “Percent Effect” value: -9.08% for the first, 15.74% for the second.

Compared with `Cc1cnn(CC2CCN(CC(O)c3ccc(F)cc3)CC2)c1` (stereo not given), `COC(=O)CCN1CCC(C(=O)c2cc(F)ccc2F)CC1` is lower in “Percent Effect” value: -5.813% for the first, -15.76% for the second.

Going from `CC(=O)N1CCS(=O)(=O)[C@@H]2CCN(CC(C)C)CC[C@@H]21.O=C(O)C(F)(F)F` to `CC(C)CN1CC[C@@H]2[C@H](CC1)N(S(C)(=O)=O)CCS2(=O)=O.O=C(O)C(F)(F)F`, the “Percent Effect” value rises from -6.859% to 96.88%.

Compared with `CC(C)CC(=O)N1CC[C@@H]2[C@H](CC1)N(S(C)(=O)=O)CCS2(=O)=O`, `CC(C)CCC(=O)N1CC[C@@H]2[C@H](CC1)N(S(C)(=O)=O)CCS2(=O)=O` is higher in “Percent Effect” value: 1.552% for the first, 94.59% for the second.

Going from `CC(=O)N1CCS(=O)(=O)[C@@H]2CCN(S(=O)(=O)CC(C)C)CC[C@@H]21` to `CC(C)CN1CCS(=O)(=O)[C@@H]2CCN(S(=O)(=O)N(C)C)CC[C@@H]21.O=C(O)C(F)(F)F`, the “Percent Effect” value falls from 8.105% to -16.7%.

Compared with `CC(C)(C)C(=O)N1CC[C@@H]2[C@H](CC1)N(S(C)(=O)=O)CCS2(=O)=O`, `CC(C)(C)CC(=O)N1CC[C@@H]2[C@H](CC1)N(S(C)(=O)=O)CCS2(=O)=O` is lower in “Percent Effect” value: 98.9% for the first, -4.617% for the second.

Going from `CC(C)CN1CCS(=O)(=O)[C@@H]2CCN(S(=O)(=O)C3CC3)CC[C@@H]21.O=C(O)C(F)(F)F` to `Cc1cnc(C(=O)N2Cc3ncn(C)c3C(COCC(C)C)C2)cn1.O=C(O)C(F)(F)F` (stereo not given), the “Percent Effect” value rises from 4.008% to 101.6%.

Going from `C[C@H]1CC[C@H](C(=O)N2CCC(n3cc(C4(O)CCCC4)nn3)CC2)CC1` to `COCCN1CCCC(c2ncc(C(=O)N3CCOCC3)c(C)n2)C1` (stereo not given), the “Percent Effect” value rises from 3.706% to 169%.

Going from `CSc1ncc(C(=O)N2C[C@@H](NC(C)=O)[C@H](c3ccc(C)cc3)C2)cn1` to `CCN(C)C[C@@H]1CN(C(=O)c2cc(-c3ccc(F)cc3)n[nH]2)C[C@@H]1CO`, the “Percent Effect” value rises from -0.9583% to 95.72%.

First: Cc1cc(-c2cncnc2)ccc1OCC(N)=O
Second: COc1ccc(-n2nc(C)c(C(C)=O)c2C)cc1C(N)=O
The “Percent Effect” value of the first is lower: -32.33% for the first, 0.6017% for the second.

Compared with `COCCN1CCCC(c2nc3c([nH]2)CC(C)(C)CNC3=O)C1` (stereo not given), `COc1ccccc1OCCN1CCCC(c2noc(C3CC3)n2)C1` (stereo not given) is higher in “Percent Effect” value: -7.15% for the first, -3.612% for the second.

Compared with `COCCCC1(CO)CCCN(C(=O)c2cnc(C3CC3)nc2)C1` (stereo not given), `COCCN1CCC(c2ncc(C(=O)N3CCOCC3)c(C)n2)CC1` is higher in “Percent Effect” value: -3.858% for the first, 139.1% for the second.

Going from `CCCn1cc(C(=O)N2CCCC(c3nccn3CCOC)C2)c(C)n1` (stereo not given) to `Cn1cnc2c1C(COCC1CC1)CN(C(=O)c1cscn1)C2.O=C(O)C(F)(F)F` (stereo not given), the “Percent Effect” value falls from 0.1706% to -8.988%.

Going from `CN1CC(NC(=O)Cc2csc(C(C)(C)C)n2)CCC1=O` (stereo not given) to `Cn1cnc2c1C(COCC1CC1)CN(C(=O)Cc1ccsc1)C2.O=C(O)C(F)(F)F` (stereo not given), the “Percent Effect” value rises from -3.161% to 12.67%.

Compared with `Cn1cccc1C(O)CNS(=O)(=O)c1ccccc1Br` (stereo not given), `CN(C)C[C@@H]1CN(C(=O)c2cc(-c3ccccc3)n[nH]2)C[C@@H]1CO` is higher in “Percent Effect” value: 6.296% for the first, 104.8% for the second.

Going from `NC(=O)N1CCCC1COC(=O)c1cc(F)ccc1F` (stereo not given) to `CO[C@@H]1CCC[C@@H](N(C)C(=O)c2cc(F)ccc2F)[C@H]1O`, the “Percent Effect” value rises from -4.772% to 130.1%.

Going from `COc1ccc(F)cc1C(=O)N(C)Cc1cc(C)on1` to `COc1ccc(F)cc1C(=O)N(C)[C@@H]1CC[C@@H](O)[C@@H]1O`, the “Percent Effect” value rises from 2.319% to 132.3%.

Going from `CN(C(=O)c1cc(F)ccc1F)[C@@H]1CC[C@@H](O)[C@@H]1O` to `CN(C(=O)c1ccccc1F)[C@@H]1CC[C@@H](O)[C@@H]1O`, the “Percent Effect” value rises from 103% to 107.7%.

First: N[C@@H]1CC[C@H](C(=O)NCCc2nc(-c3ccccc3)cs2)C1
Second: COCC1CN(C(=O)COc2ccccc2C)Cc2ncn(C)c21.O=C(O)C(F)(F)F (stereo not given)
The “Percent Effect” value of the first is higher: 11.72% for the first, -9.212% for the second.

First: COc1ccc2c(c1)OCC(Cc1cncc(N)c1)C2 (stereo not given)
Second: COc1cccc(OC)c1C(=O)N1C[C@@H](CN(C)C)[C@@H](CO)C1
The “Percent Effect” value of the first is higher: -0.2819% for the first, -5.352% for the second.

Going from `CCN(C)C[C@@H]1CN(C(=O)c2cc(C(F)(F)F)n[nH]2)C[C@@H]1CO` to `CN(C)C[C@@H]1CN(C(=O)c2cc(F)ccc2F)C[C@@H]1CO`, the “Percent Effect” value falls from 95.2% to -6.942%.

First: CN(C)C[C@@H]1CN(C(=O)c2cc(S(N)(=O)=O)ccc2F)C[C@@H]1CO
Second: COc1cccc(F)c1C(=O)N1C[C@@H](CN(C)CCO)[C@@H](CO)C1
The “Percent Effect” value of the first is higher: 8.109% for the first, 0.09463% for the second.

Compared with `CC(=O)NCCNC(=O)Nc1cccc(Cl)c1SC(F)F`, `CC(C)COCC1CN(C(=O)c2cscn2)Cc2ncn(C)c21.O=C(O)C(F)(F)F` (stereo not given) is higher in “Percent Effect” value: -0.5749% for the first, 123.8% for the second.
